# According to the supplement of paper PMC7411640:
# Where a name gives a salt, the structure may show the parent alone.
# Test system: MDA-MB-468
# Test: phospho-S6 immunofluorescence (DAPI-normalised), per-plate z-score; higher = higher phospho-S6 signal (less pathway suppression)
# Conditions: 24 h
# Procedure: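 GPCR-targeted compound library (MedChemExpress HY-L006) tested on MDA-MB-468 PTEN-null TNBC cells in 384-well plates at 0.1, 1 or 10 uM, combined with vehicle, GDC0941 450 nM or lapatinib 1 uM, for 24 h. Phospho-S6 (S240/244) immunofluorescence normalised to DAPI and expressed as a per-plate z-score; values are the mean of biological triplicates.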
Structure (SMILES),phospho-S6 immunofluorescence (z-score) (co-treatment: GDC0941 450 nM),phospho-S6 immunofluorescence (z-score) (co-treatment: lapatinib 1 uM),phospho-S6 immunofluorescence (z-score) (co-treatment: vehicle)
CC(C)(C)NCC(O)COc1cccc2c1CCC(=O)N2 (centres undefined) [Carteolol (hydrochloride)] (compound 10 µM),0.64,0.45,-0.38
O=C(O)COc1cccc(CN(Cc2ccc(-n3cccn3)cc2)S(=O)(=O)c2cccnc2)c1 [Taprenepag] (compound 10 µM),-0.91,0.34,-0.73
CCC(=O)O[C@]1(C(=O)CCl)[C@@H](C)C[C@H]2[C@@H]3CCC4=CC(=O)C=C[C@]4(C)[C@@]3(F)[C@@H](O)C[C@@]21C [Clobetasol propionate] (compound 10 µM),-0.19,-0.09,0.7
CC(C)=CCC[C@](C)(O)[C@H]1CC[C@]2(C)[C@@H]1[C@H](O)C[C@@H]1[C@@]3(C)CC[C@H](O)C(C)(C)[C@@H]3[C@@H](O)C[C@]12C [(20S)-Protopanaxatriol] (compound 10 µM),-1.71,-2.12,-0.03
CC(=O)[C@H]1CC[C@H]2[C@@H]3CC=C4C[C@@H](O)CC[C@]4(C)[C@H]3CC[C@]12C [Pregnenolone] (compound 10 µM),1.58,1.58,0.85
Cc1ccccc1C(=O)Nc1ccc(C(=O)N2CCCC(N(C)C)c3ccccc32)cc1 (centres undefined) [Mozavaptan] (compound 10 µM),-0.25,-0.18,-0.16
C[N+]1(C)[C@@H]2CC[C@H]1C[C@@H](OC(=O)C(O)c1ccccc1)C2 (some centres undefined) [Homatropine (methylbromide)] (compound 10 µM),0.87,1.2,1.2
Nc1ncnc2c1ncn2C1CCCO1 (centres undefined) (compound 10 µM),0.45,-0.67,-0.21
C[C@H](Nc1cc(NS(=O)(=O)N2CCC2)nc(SCc2cccc(F)c2F)n1)[C@@H](O)CO (compound 10 µM),-1.17,-0.3,-0.77
N[C@@H](CCC(=O)O)C(=O)[O-].[Na+] [L-Glutamic acid monosodium salt] (compound 10 µM),0.12,-0.6,-0.39
CCOc1nc2cccc(C(=O)O)c2n1Cc1ccc(-c2ccccc2-c2nnn[nH]2)cc1 [Candesartan] (compound 10 µM),1,0.32,0.19
CN(C)CCc1c[nH]c2ccc(Cn3cncn3)cc12 [Rizatriptan (benzoate)] (compound 10 µM),-1.62,0.19,-1.1
NC(=O)CC[C@H](N)C(=O)O [L-Glutamine] (compound 10 µM),-0.23,-0.64,-0.12
